Experimental findings from PubChem BioAssay (NCI) are described below.

The panel holds about 83,000 compounds, 20% with a hit somewhere; the sample as a whole holds those more often.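 Note: values are percent growth. 100 is the growth of untreated cells, values between 100 and 0 indicate rising inhibition; between -100 and 0 indicates cell death.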 Values without a mark were called inactive. The source made the active and inactive calls. The calls were made as follows: active = growth percent below 10; inactive = the rest.

Assay in all cases: NCI-60 one-dose screen, 48 h (100 = growth as untreated, 0 = no growth, -100 = all killed)
Common to all, as to conditions: 10 µM unless noted

Assay [1] has as its system NCI-H23 lung.
Assay [2] deals with NCI-H226 lung.
Assay [3] deals with HOP-62 NSCLC.
Assay [4] has as its system NCI-H460 lung.
The test system of assay [5] is HOP-92 NSCLC.
Assay [6] relates to NCI-H522 lung.
Assay [7] relates to A549/ATCC NSCLC.
Assay [8] concerns 786-0 renal.
Assay [9] concerns COLO 205 colon.
The subject of assay [10] is DU-145 prostate.
In assay [11] the test system is K-562 leukemia.
The subject of assay [12] is MALME-3M melanoma.
Assay [13] deals with MDA-MB-231 breast.
For assay [14], the system named is RXF 393 renal.
Assay [15] concerns SF-268 CNS.
Assay [16] concerns SF-539 CNS.
Assay [17] deals with UACC-257 melanoma.
Assay [18] relates to M14 melanoma.
The subject of assay [19] is NCI-H322M lung.
In assay [20] the test system is SF-295 CNS.

In the case of `CC(CNc1nc(Nc2ccc(Cl)c(Cl)c2)nc(C(Cl)(Cl)Cl)n1)N(C)C` (stereo not given), the growth in assay [1] is 14.2%; in assay [2], 40.8%; in assay [3], -68.4% (active); in [4], -63% (active); in [5], -17.7% (active); in assay [6], -86.8% (active). In addition, the growth in assay [7] was 4.96% (active); in assay [8] it was -77.3% (active); in assay [9], -77.7% (active); in assay [10], 5.37% (active); in assay [11], -54% (active); in assay [12], 15.6%. Moreover, the growth in assay [13] was -62.6% (active); in assay [14] it was -24.3% (active); in assay [15] it was 11.5%; in [16] it was 16.3%; in [17], -8.37% (active); in [18] it was -60.6% (active).

For the compound `COc1ccc(-c2n[nH]nc2-c2cc3ccccc3s2)cc1O`, the growth is 51.6% in assay [2]; 58.8% in assay [19]; 24.1% in [3]; 10.1% in assay [4]; 49.9% in [5]; -5.47% (active) in assay [6]. Further, the growth was 15% in assay [7]; 33.6% in [8]; 51.4% in assay [9]; 25.1% in assay [10]; 5.55% (active) in [11]; 74.7% in assay [12]. Further, the growth in assay [13] is -3% (active); in [14] it was 16.4%; in [15], 37%; in [20], 26.9%; in [16], -13.4% (active); in assay [17], 50.2%.

Regarding `Cc1ccc(S(=O)(=O)Nc2ccc(-c3cc(-c4cccc(F)c4)c(C#N)c(N)n3)cc2)cc1`, the growth in [1] is 55.3%; in assay [2] it was 36.7%; in assay [3] it was 53.1%; in assay [4] it was 93.3%; in assay [5] it was -39.3% (active); in assay [6], -71.4% (active). For the same compound, the growth in assay [7] was 33%; in [8], 13.4%; in assay [9] it was 23.9%; in assay [10], 49.4%; in assay [11] it was 2.53% (active); in assay [12], 44.4%. Also, the growth in assay [13] is 20.6%; in assay [14] it was -18.2% (active); in assay [15], 47%; in assay [20] it was 78.9%; in assay [16] it was 24%; in assay [17] it was 41.9%. Moreover, in assay [18], the growth is -8.83% (active).

As for `N#C/C(=C\c1ccc(-c2ccc(Cl)cc2)o1)c1nc(-c2ccco2)cs1`, the growth in assay [1] is 93.9%; in [2], 89.3%; in [3] it was 97.5%; in assay [4], 96%; in [5] it was 85.8%; in assay [6], 90.6%. For the same compound, the growth in [7] is 91.9%; in assay [8], 104%; in assay [9], 109%; in assay [10], 103%; in [11], 94.4%; in [12], 99.9%. The growth in assay [13] is 85.3%; in [14], 108%; in assay [15], 101%; in assay [20] it was 92.9%; in assay [16] it was 94.7%; in [17] it was 104%. The growth in assay [18] is 98.9%.

For `C#Cc1cccc(NC(=O)C2CCCN(C(=O)CCl)C2)c1` (stereo not given), the growth in assay [1] is -27% [8.25 µM] (active); in [2], 1.82% [8.25 µM] (active); in [3], 87.8% [8.25 µM]; in assay [4], 97.5% [8.25 µM]; in [5] it was 98.3% [8.25 µM]; in assay [6], -53.6% [8.25 µM] (active). Besides, the growth in assay [7] was 86.1% [8.25 µM]; in [8], 89.5% [8.25 µM]; in [9], 27.2% [8.25 µM]; in assay [10], 102% [8.25 µM]; in [11], 20.2% [8.25 µM]; in assay [12], 3.83% [8.25 µM] (active). The growth in [13] was 81.5% [8.25 µM]; in assay [14], 67% [8.25 µM]; in assay [15] it was 78.3% [8.25 µM]; in assay [20], 85.4% [8.25 µM]; in assay [16], 79.9% [8.25 µM]; in [17], 79.7% [8.25 µM]. The growth in [18] is 20.6% [8.25 µM].

In the case of `C=C(C)[C@@H]1CC[C@]2(CN)CC[C@]3(C)[C@H](CC[C@@H]4[C@@](C)(CCCN)[C@H](C(=C)C)CC[C@]43C)[C@@H]12`, the growth is 91.1% in [1]; 90.6% in assay [2]; 90.6% in [3]; 94.7% in assay [4]; 67.4% in [5]; 94% in [6]. Besides, the growth in [7] is 82.7%; in assay [8], 81.8%; in assay [9] it was 34.5%; in [10], 94.8%; in assay [11], 1.94% (active); in assay [12], 80.2%. The growth in assay [13] is 92.8%; in [14], 79%; in assay [15] it was 79.9%; in assay [20] it was 101%; in [16] it was 90.4%; in assay [17], 99.7%. Moreover, the growth in [18] was 75.2%.

Regarding `COc1cc(/C=C/c2cc(/C=C/c3ccc(O)c(OC)c3)n(-c3ccc(Cl)cc3)c(=O)n2)ccc1O`, the growth is 93.7% in assay [1]; 91.3% in [2]; 90.1% in [3]; 92.3% in [4]; 88.6% in [5]; 91.3% in assay [6]. Also, the growth in assay [7] is 98.1%; in assay [8] it was 92.6%; in [9] it was 91.3%; in [10], 91.7%; in [11] it was 72.6%; in [12] it was 100%. For the same compound, the growth in assay [13] is 60.3%; in assay [14] it was 90.7%; in assay [15], 76.1%; in assay [20], 97.3%; in assay [16], 78.1%; in [17], 97%. Also, in [18], the growth was 88.3%.

As to `Cc1ccccc1-c1nc(C(Cl)Cl)nc2cc(-c3ccccc3)nn12`, the growth is 50.4% in assay [1]; 75.3% in [2]; 54.9% in assay [3]; 81.5% in assay [4]; 45.8% in assay [5]; 82.8% in [6]. Moreover, the growth is 25.1% in assay [7]; 93.7% in assay [8]; 41.7% in assay [9]; 57.8% in assay [10]; 52.2% in [11]; 86.2% in [12]. Moreover, the growth in [13] is 44.9%; in assay [14] it was 3.45% (active); in assay [15] it was 88.1%; in assay [20], 81.6%; in assay [16] it was 76.3%; in assay [17], 107%. The growth in assay [18] is 94%.
